Laboratory results reported in PubChem BioAssay AID1159580 (chemical genetic matrix, 2015).
Several values for one entry are separate records, joined by “and”; a condition that tells them apart may be missing. Equal values may be shown once. Hit rate of the full screen: of about 5,500 compounds, about 2,000 (36%) were called active. About 18% were inconclusive and are not listed. Rule as the data show it: active = normalized growth mostly below about 0.91 (no sharp cut-off); inconclusive = no clear call, values can overlap the other calls; inactive = mostly above about 0.92. The list shows a part of the results.

Assay: chemical genetic growth profiling, strain panel (AID 1159580);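 also: tested at 20 µM; growth read once vehicle control cultures reached saturation at 30 °C; 1 = growth at the plate median or of vehicle wells; lower values mean less growth of the strain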
Settings: growth OD

Measured: normalized growth

NCCCS(=O)(=O)O
inactive: S. cerevisiae deletion strains, locus YKL068W, active compounds read low 0.995 | S. cerevisiae deletion strains, locus YKL085W, strain MDH1 (second series), active compounds read low 0.986 | S. cerevisiae deletion strains, locus YKL085W, strain MDH1, active compounds read low 0.986 | S. cerevisiae deletion strains, locus YKL160W, strain elf1, active compounds read low 1 | S. cerevisiae deletion strains, locus YKL190W, strain CNB1, active compounds read low 0.993 | S. cerevisiae deletion strains, locus YKR001C, strain vps1, active compounds read low 0.994 | S. cerevisiae deletion strains, locus YKR026C, strain gcn3, active compounds read low 1 | S. cerevisiae deletion strains, locus YKR091W, strain srl3, active compounds read low 1.01 | S. cerevisiae deletion strains, locus YLL001W, strain dnm1, active compounds read low 1.03 | S. cerevisiae deletion strains, locus YLL026W, active compounds read low 1.01 | S. cerevisiae deletion strains, locus YLL041C, strain sdh2, active compounds read low 1.01 | S. cerevisiae deletion strains, locus YLR027C, strain aat2, active compounds read low 0.996 | S. cerevisiae deletion strains, locus YLR039C, strain RIC1, active compounds read low 0.986 | S. cerevisiae deletion strains, locus YLR058C, strain SHM2, active compounds read low 0.965 | S. cerevisiae deletion strains, locus YLR102C, strain apc9, active compounds read low 0.993 | S. cerevisiae deletion strains, locus YLR113W, strain HOG1, active compounds read low 0.954 | S. cerevisiae deletion strains, locus YLR221C, strain rsa3, active compounds read low 1.01 | S. cerevisiae deletion strains, locus YLR258W, strain gsy2, active compounds read low 1.01 | S. cerevisiae deletion strains, locus YLR262C, strain YPT6 (second series), active compounds read low 1.02 | S. cerevisiae deletion strains, locus YLR262C, strain YPT6, active compounds read low 1.05 | S. cerevisiae deletion strains, locus YLR268W, strain sec22, active compounds read low 1.04 | S. cerevisiae deletion strains, locus YLR320W, strain mms22, active compounds read low 1.01 | S. cerevisiae deletion strains, locus YLR330W, strain CHS5, active compounds read low 0.983 | S. cerevisiae deletion strains, locus YLR342W, strain FKS1 (second series), active compounds read low 0.99 | S. cerevisiae deletion strains, locus YLR342W, strain FKS1, active compounds read low 1.02 | S. cerevisiae deletion strains, locus YLR357W, strain rsc2, active compounds read low 1.04 | S. cerevisiae deletion strains, locus YLR370C, strain arc18, active compounds read low 1.01 | S. cerevisiae deletion strains, locus YLR371W, strain rom2, active compounds read low 0.934 | S. cerevisiae deletion strains, locus YLR384C, strain iki3, active compounds read low 1.01 | S. cerevisiae deletion strains, locus YLR418C, strain cdc73, active compounds read low 1.01 | S. cerevisiae deletion strains, locus YML016C, strain PPZ1, active compounds read low 0.984 | S. cerevisiae deletion strains, locus YML032C, strain rad52, active compounds read low 0.994 | S. cerevisiae deletion strains, locus YML120C, strain ndi1, active compounds read low 1.02 | S. cerevisiae deletion strains, locus YML124C, strain tub3, active compounds read low 0.987 | S. cerevisiae deletion strains, locus YMR058W, strain fet3, active compounds read low 1.04 | S. cerevisiae deletion strains, locus YMR078C, strain ctf18, active compounds read low 0.999 | S. cerevisiae deletion strains, locus YMR125W, strain sto1, active compounds read low 1.02 | S. cerevisiae deletion strains, locus YMR129W, active compounds read low 1.01 | S. cerevisiae deletion strains, locus YMR205C, strain PFK2, active compounds read low 1.02 | S. cerevisiae deletion strains, locus YMR223W, strain ubp8, active compounds read low 0.96 | S. cerevisiae deletion strains, locus YMR231W, strain pep5, active compounds read low 1.02 | S. cerevisiae deletion strains, locus YMR263W, strain SAP30, active compounds read low 0.977 | S. cerevisiae deletion strains, locus YMR307W, strain GAS1, active compounds read low 0.971 | S. cerevisiae deletion strains, locus YNL067W, strain RPL9B, active compounds read low 1.01 | S. cerevisiae deletion strains, locus YNL071W, strain lat1, active compounds read low 1.03 | S. cerevisiae deletion strains, locus YNL128W, strain TEP1, active compounds read low 0.974 | S. cerevisiae deletion strains, locus YNL153C, strain GIM3, active compounds read low 0.991 and 1.01 | S. cerevisiae deletion strains, locus YNL175C, strain NOP13, active compounds read low 1 | S. cerevisiae deletion strains, locus YNL183C, strain NPR1, active compounds read low 0.937 | S. cerevisiae deletion strains, locus YNL197C, strain WHI3, active compounds read low 1.01 | S. cerevisiae deletion strains, locus YNL209W, strain ssb2, active compounds read low 1.01 | S. cerevisiae deletion strains, locus YNL224C, strain SQS1, active compounds read low 1.01 | S. cerevisiae deletion strains, locus YNL233W, strain BNI4, active compounds read low 0.987 | S. cerevisiae deletion strains, locus YNL248C, strain rpa49, active compounds read low 0.959 | S. cerevisiae deletion strains, locus YNL250W, strain rad50, active compounds read low 0.976 | S. cerevisiae deletion strains, locus YNL271C, strain bni1, active compounds read low 0.999 | S. cerevisiae deletion strains, locus YNL298W, strain CLA4, active compounds read low 0.967 | S. cerevisiae deletion strains, locus YNL307C, strain MCK1, active compounds read low 0.998 | S. cerevisiae deletion strains, locus YNL322C, strain KRE1 (second series), active compounds read low 1.01 | S. cerevisiae deletion strains, locus YNL322C, strain KRE1, active compounds read low 0.987 | S. cerevisiae deletion strains, locus YNR049C, strain mso1, active compounds read low 1.01 | S. cerevisiae deletion strains, locus YNR052C, strain pop2, active compounds read low 0.969 | S. cerevisiae deletion strains, locus YOL006C, strain TOP1, active compounds read low 1.02 | S. cerevisiae deletion strains, locus YOL012C, strain htz1 0.962 | S. cerevisiae deletion strains, locus YOL147C, strain pex11, active compounds read low 0.989 | S. cerevisiae deletion strains, locus YOR001W, strain rrp6, active compounds read low 1.01 | S. cerevisiae deletion strains, locus YOR061W, strain CKA2, active compounds read low 0.965 | S. cerevisiae deletion strains, locus YOR069W, strain VPS5, active compounds read low 0.984 | S. cerevisiae deletion strains, locus YOR070C, strain gyp1, active compounds read low 1.01 | S. cerevisiae deletion strains, locus YOR080W, strain dia2, active compounds read low 1.03 | S. cerevisiae deletion strains, locus YOR083W, strain WHI5 (second series), active compounds read low 1.02 | S. cerevisiae deletion strains, locus YOR083W, strain WHI5, active compounds read low 1 | S. cerevisiae deletion strains, locus YOR106W, strain vam3, active compounds read low 1.01 | S. cerevisiae deletion strains, locus YOR136W, strain idh2, active compounds read low 0.981 | S. cerevisiae deletion strains, locus YOR144C, strain elg1, active compounds read low 0.998 | S. cerevisiae deletion strains, locus YOR184W, strain ser1, active compounds read low 0.983 | S. cerevisiae deletion strains, locus YOR231W, strain MKK1, active compounds read low 0.976 | S. cerevisiae deletion strains, locus YOR265W, strain rbl2, active compounds read low 1.02 | S. cerevisiae deletion strains, locus YOR270C, strain vph1, active compounds read low 1.09 | S. cerevisiae deletion strains, locus YOR290C, strain snf2, active compounds read low 1.01 | S. cerevisiae deletion strains, locus YOR316C, strain cot1, active compounds read low 0.981 | S. cerevisiae deletion strains, locus YPL051W, strain arl3, active compounds read low 1.01 | S. cerevisiae deletion strains, locus YPL055C, strain LGE1, active compounds read low 0.993 | S. cerevisiae deletion strains, locus YPL078C, strain atp4, active compounds read low 1.02 | S. cerevisiae deletion strains, locus YPL106C, strain sse1, active compounds read low 1.01 | S. cerevisiae deletion strains, locus YPL240C, strain hsp82, active compounds read low 1.03 | S. cerevisiae deletion strains, locus YPL241C, strain CIN2, active compounds read low 0.997 | S. cerevisiae deletion strains, locus YPL256C, strain CLN2, active compounds read low 0.964 | S. cerevisiae deletion strains, locus YPR119W, strain clb2, active compounds read low 0.987 | S. cerevisiae deletion strains, locus YPR141C, strain kar3, active compounds read low 0.973 | S. cerevisiae deletion strains, locus YPR163C, strain tif3, active compounds read low 0.998 | S. cerevisiae deletion strains, locus YPR167C, strain met16, active compounds read low 1 | S. cerevisiae deletion strains, strain wtn01, active compounds read low 0.958 | S. cerevisiae strains, strain wild type, active compounds read low 0.984
